Experimental data as given in PubChem BioAssay AID493188 (National Center for Advancing Translational Sciences (NCATS), 2011).
Inconclusive results are not listed. Active and inactive are the calls of the source. Calls come from the whole dose curve; as a rule, active = well fitted inhibition curve with a large enough effect; inconclusive = small, poorly fitted or top-dose-only effect; inactive = flat fitted curve, though single readings scatter.

Molecular target: Galactokinase (Homo sapiens) (UniProt P51570)
Sequence (P51570 whole entry, looked up): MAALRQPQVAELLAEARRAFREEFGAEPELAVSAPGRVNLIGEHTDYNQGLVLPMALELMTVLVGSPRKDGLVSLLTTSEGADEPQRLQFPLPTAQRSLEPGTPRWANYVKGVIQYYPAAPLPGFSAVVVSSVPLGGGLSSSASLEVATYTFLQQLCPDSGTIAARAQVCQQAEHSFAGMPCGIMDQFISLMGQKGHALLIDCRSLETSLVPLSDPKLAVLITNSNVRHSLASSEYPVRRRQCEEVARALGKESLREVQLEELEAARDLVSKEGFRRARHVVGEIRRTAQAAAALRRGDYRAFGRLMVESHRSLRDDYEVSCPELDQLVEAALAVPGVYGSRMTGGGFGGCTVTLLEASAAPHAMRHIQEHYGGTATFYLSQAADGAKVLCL
Assay: Confirmation Assay for Inhibitors of Human Galactokinase (GALK): SAR round 2
Description: NIH Molecular Libraries Probe Production Centers Network [MLPCN] NIH Chemical Genomics Center [NCGC] MLPCN Grant: R03 MH085689-01 Assay Submitter (PI): Kent Lai (University of Utah School of Medicine, 50 N Mario Capecchi Drive, Salt Lake City, UT 84132) NCGC Assay Overview Inherited deficiency of galactose-1-phosphate uridyltransferase (GALT) can result in a potentially lethal disorder called Classic Galactosemia (OMIM 230400). Several lines of evidence indicate that an elevated level of galactose-1-phosphate (gal-1-p), the product of galactokinase (GALK), is a major, if not sole, pathogenic mechanism in patients with classic galactosemia. Therefore, finding inhibitors of GALK is a potential novel therapy for this inherent metabolic disease and is the long term goal of this project. Active compounds observed in the qHTS GALK assay (AID: 1868) were cherry picked and re-screened for validation. […]
NCGC Assay Protocol Summary: Three uL/well of ATP-buffer solution (35 uM ATP, 20mM HEPES pH8.0, 5 mM MgCl2, 60 mM NaCl, 1 mM DTT, 0.01% BSA final concentration) was dispensed into 1536-well, assay plates (Greiner, solid white medium-binding plates) with Aurora Discovery BioRAPTR Flying Reagent Dispenser (FRD; Beckton-Dickenson). […] Luminescence was detected with the ViewLux plate reader (Perkin Elmer, Waltham, MA) after 2 min incubation using a 1 sec exposure time and 2x binning.

CC(=O)OCOCC(=O)OCO[P+](=O)C(OCOC(C)=O)c1cc([N+](=O)[O-])ccc1Oc1ccc(Br)cc1 (stereo unspecified)
outcome: inactive
